# Measurements: the supplement of paper PMC4466140
# Target: AgAbp1
# Experiment: SPOT peptide array binding signal intensity (averaged, normalized) (arbitrary units (background-subtracted, floor 0; scale differs between SH3 domains)); higher = stronger binding of the SH3 domain to the peptide
# Outline: (§1)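 Spot intensities were captured after detection with anti-GST antibody, an HRP-linked anti-mouse secondary and luminol, and quantified with Genespotter. The probes were GST-fused SH3 domains from four yeast species, produced in E. coli BL21(DE3), purified on glutathione Sepharose and incubated at 10 μg/ml overnight at 4°C on cellulose-bound synthetic 15-mer peptides with cysteines replaced by serines. Binding signal is the normalized, background-subtracted spot intensity averaged over replicates, and its arbitrary units differ between domains.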
row,Binder,SPOT peptide array binding signal intensity
1,EQEEIAPSLPSRNSI,6

# Target: AgBbc1
# Experiment: as above
# Outline: as §1
row,Binder,SPOT peptide array binding signal intensity
1,EQEEIAPSLPSRNSI,≤ 0

# Target: AgBem1-D1
# Experiment: as above
# Outline: as §1
row,Binder,SPOT peptide array binding signal intensity
1,EQEEIAPSLPSRNSI,≤ 0

# Target: AgBzz1-D1
# Experiment: as above
# Outline: as §1
row,Binder,SPOT peptide array binding signal intensity
1,EQEEIAPSLPSRNSI,10.5

# Target: AgBzz1-D2
# Experiment: as above
# Outline: as §1
row,Binder,SPOT peptide array binding signal intensity
1,EQEEIAPSLPSRNSI,1

# Target: AgCyk3
# Experiment: as above
# Outline: as §1
row,Binder,SPOT peptide array binding signal intensity
1,EQEEIAPSLPSRNSI,≤ 0

# Target: AgFus1
# Experiment: as above
# Outline: as §1
row,Binder,SPOT peptide array binding signal intensity
1,EQEEIAPSLPSRNSI,≤ 0

# Target: AgHof1
# Experiment: as above
# Outline: as §1
row,Binder,SPOT peptide array binding signal intensity
1,EQEEIAPSLPSRNSI,4.25

# Target: AgHse1
# Experiment: as above
# Outline: as §1
row,Binder,SPOT peptide array binding signal intensity
1,EQEEIAPSLPSRNSI,≤ 0

# Target: AgLsb1
# Experiment: as above
# Outline: as §1
row,Binder,SPOT peptide array binding signal intensity
1,EQEEIAPSLPSRNSI,17.5

# Target: AgLsb4
# Experiment: as above
# Outline: as §1
row,Binder,SPOT peptide array binding signal intensity
1,EQEEIAPSLPSRNSI,1050

# Target: AgMyo5
# Experiment: as above
# Outline: as §1
row,Binder,SPOT peptide array binding signal intensity
1,EQEEIAPSLPSRNSI,≤ 0

# Target: AgNbp2
# Experiment: as above
# Outline: as §1
row,Binder,SPOT peptide array binding signal intensity
1,EQEEIAPSLPSRNSI,10

# Target: AgRvs167
# Experiment: as above
# Outline: as §1
row,Binder,SPOT peptide array binding signal intensity
1,EQEEIAPSLPSRNSI,3

# Target: AgSho1
# Experiment: as above
# Outline: as §1
row,Binder,SPOT peptide array binding signal intensity
1,EQEEIAPSLPSRNSI,≤ 0

# Target: AgSla1-D1-D2
# Experiment: as above
# Outline: as §1
row,Binder,SPOT peptide array binding signal intensity
1,EQEEIAPSLPSRNSI,≤ 0

# Target: AgSla1-D3
# Experiment: as above
# Outline: as §1
row,Binder,SPOT peptide array binding signal intensity
1,EQEEIAPSLPSRNSI,≤ 0

# Target: CaAbp1-D1
# Experiment: as above
# Outline: as §1
row,Binder,SPOT peptide array binding signal intensity
1,EQEEIAPSLPSRNSI,≤ 0

# Target: CaAbp1-D2
# Experiment: as above
# Outline: as §1
row,Binder,SPOT peptide array binding signal intensity
1,EQEEIAPSLPSRNSI,7.5

# Target: CaBbc1
# Experiment: as above
# Outline: as §1
row,Binder,SPOT peptide array binding signal intensity
1,EQEEIAPSLPSRNSI,5.5

# Target: CaBem1-D1
# Experiment: as above
# Outline: as §1
row,Binder,SPOT peptide array binding signal intensity
1,EQEEIAPSLPSRNSI,2

# Target: CaBzz1-D1
# Experiment: as above
# Outline: as §1
row,Binder,SPOT peptide array binding signal intensity
1,EQEEIAPSLPSRNSI,≤ 0

# Target: CaBzz1-D2
# Experiment: as above
# Outline: as §1
row,Binder,SPOT peptide array binding signal intensity
1,EQEEIAPSLPSRNSI,≤ 0

# Target: CaCyk3
# Experiment: as above
# Outline: as §1
row,Binder,SPOT peptide array binding signal intensity
1,EQEEIAPSLPSRNSI,1

# Target: CaFus1
# Experiment: as above
# Outline: as §1
row,Binder,SPOT peptide array binding signal intensity
1,EQEEIAPSLPSRNSI,22

# Target: CaHof1
# Experiment: as above
# Outline: as §1
row,Binder,SPOT peptide array binding signal intensity
1,EQEEIAPSLPSRNSI,1

# Target: CaHse1
# Experiment: as above
# Outline: as §1
row,Binder,SPOT peptide array binding signal intensity
1,EQEEIAPSLPSRNSI,4

# Target: CaLsb1
# Experiment: as above
# Outline: as §1
row,Binder,SPOT peptide array binding signal intensity
1,EQEEIAPSLPSRNSI,0.5

# Target: CaLsb4
# Experiment: as above
# Outline: as §1
row,Binder,SPOT peptide array binding signal intensity
1,EQEEIAPSLPSRNSI,5990

# Target: CaMyo5
# Experiment: as above
# Outline: as §1
row,Binder,SPOT peptide array binding signal intensity
1,EQEEIAPSLPSRNSI,≤ 0

# Target: CaNbp2
# Experiment: as above
# Outline: as §1
row,Binder,SPOT peptide array binding signal intensity
1,EQEEIAPSLPSRNSI,≤ 0

# Target: CaRvs167
# Experiment: as above
# Outline: as §1
row,Binder,SPOT peptide array binding signal intensity
1,EQEEIAPSLPSRNSI,43.8

# Target: CaRvs167-3
# Experiment: as above
# Outline: as §1
row,Binder,SPOT peptide array binding signal intensity
1,EQEEIAPSLPSRNSI,1

# Target: CaSho1
# Experiment: as above
# Outline: as §1
row,Binder,SPOT peptide array binding signal intensity
1,EQEEIAPSLPSRNSI,≤ 0

# Target: CaSla1-D1-D2
# Experiment: as above
# Outline: as §1
row,Binder,SPOT peptide array binding signal intensity
1,EQEEIAPSLPSRNSI,≤ 0

# Target: CaSla1-D3
# Experiment: as above
# Outline: as §1
row,Binder,SPOT peptide array binding signal intensity
1,EQEEIAPSLPSRNSI,≤ 0

# Target: ScAbp1
# Experiment: as above
# Outline: as §1
row,Binder,SPOT peptide array binding signal intensity
1,EQEEIAPSLPSRNSI,14.5
